For 64 compounds, viability results are on record in PubChem BioAssay AID598 (SRMLSC, 2007).

As usually defined, the viability is a read-out of living cells in per cent, often relative to untreated cells.

Hit rate of the full screen: of about 85,000 compounds, about 5,100 (6%) were called active. The full list was thinned out, with actives kept by preference. Unmarked numbers belong to inactive results.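 Rule for the calls: active = viability at or below 40%; inactive = viability above 40%.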

The nature of this experiment: H69AR cell viability reduction – human, 86K library, primary screen (AID 598).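 Note: multidrug resistant small cell line overexpressing MRP-1 efflux transporter; 100% = mean luminescence of untreated control wells.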 The note with it: H69AR lung tumor viability, ATP luminescence, 72 h; at 10 µM; stronger effect = lower value.
Regarding `COC(=O)C1C(=O)NCC1c1ccc(C)cc1` (centres undefined), the viability was 82.2%.

On to `COC(=O)c1cc(Cl)c(NC(=O)c2ccco2)cc1OC`, for which the viability was 94%.

As for `O=C(CC(O)(C(F)(F)F)C(F)(F)F)Nc1ccc(Cl)c(Cl)c1`, the viability was 1.49% (active).

`CCC(C)NC(=O)c1ccccc1NC(=O)c1ccccc1N(C)S(C)(=O)=O` (centres undefined): the viability is 108%.

For the compound `CCOC(=O)c1cnn(Cc2ccccc2Cl)c1N`, the viability is 96.2%. For `Cc1ccc(-c2noc(CC(c3ccccc3)c3ccccc3)n2)cc1`, the viability was 97.1%.

`O=C(CSc1nnc(-c2ccco2)n1-c1ccccc1)NCCc1ccccc1`: the viability is 82%. `Cc1ccc(Nc2cc(=O)n(C3CCCCC3)c(=O)[nH]2)cc1C`: the viability is 9.54% (active). As for `C=CCn1c(SCCOc2ccc(OC)cc2)nnc1C(NC(=O)c1ccc(OC)cc1)C(C)C` (centres undefined), the figure is 64%; as for `COc1ccc(-n2nnnc2SCC(=O)c2ccc(OC)c(OC)c2)cc1`, 92%; as for `CSc1ncccc1C(=O)OCC(=O)N1CCOCC1`, 96%.

In the case of `O=C(Nc1cccc(Cl)c1)Nc1nnc(-c2ccccc2)o1`, the viability is 70.9%. As for `COC(=O)Nc1ccc(S(=O)(=O)N2CCN(CCN3C(=O)C4C5C=CC(C5)C4C3=O)CC2)cc1` (centres undefined), the viability was 79.9%. For `Cc1oc(-c2ccccc2Cl)[n+]([O-])c1C` the value was 85.9%. `COc1cc(C2CC(=O)c3cnc(NC(C)=O)nc3C2)cc(OC)c1OC` (centres undefined): the viability is 74%.

On to `CCCCNS(=O)(=O)c1ccc(S(=O)(=O)n2cnc3ccccc32)cc1`, for which the viability was 88.8%. For `O=C(CN(c1ccccc1)S(=O)(=O)c1ccc(Cl)cc1)Nc1ccccc1C(=O)N1CCCC1` the value was 84.3%; for `O=C1C(Cl)=C(N2CCOCC2)C(=O)N1c1ccccc1`, 86.6%. `CCOC(=O)c1cc2ccccc2nc1C`: the viability is 101%. `O=C(OC1CCOC1=O)c1ccc(-c2nc3ccccc3s2)s1` (centres undefined): the viability is 92.7%. As to `CCc1ccccc1NC(=O)CN(C)S(=O)(=O)c1ccc2c(c1)c(=O)n(C)c(=O)n2C`, the viability is 88.5%. Regarding `COc1cccc(-c2nn(C)c3sc(C(=O)N4CCN(c5ccccc5)CC4)cc23)c1`, the viability is 70.9%. Consider `Cc1ccc(-n2nc3cc(C)c(NC(=O)c4cccnc4)cc3n2)cc1`, for which the viability is 82%. On to `CCOC(=O)c1c(NC(C)=O)sc2c(O)c(Br)ccc12`, for which the viability is 94.9%.

For the compound `CCn1c(C)nc2cc(C(=O)NNS(=O)(=O)c3ccc(C)cc3C)ccc21`, the viability was 95.5%. `CCN1C(=O)C(CC(=O)Nc2cc(C)ccc2C)SC1=Nc1ccc(S(N)(=O)=O)cc1` (centres undefined): the viability is 97.3%. Turning to `CO/N=C(/CS(=O)(=O)c1ccc(Br)cc1)c1ccc(OC)cc1`, the viability is 31.4% (active). On to `CCOC(=O)Cc1csc(NC(=O)CSc2nnc(-c3cccnc3)n2Cc2ccco2)n1`, for which the viability is 100%. As to `O=C1NC(c2cc3c(cc2Cl)OCO3)Oc2ccccc21` (centres undefined), the viability is 32.9% (active). As for `Cc1ccc(-n2ncc3c2ncn2nc(-c4ccco4)nc32)c(C)c1`, the viability is 78.6%. Regarding `O=C1CSC(c2cccc(F)c2)N1c1ccc(O)cc1` (centres undefined), the viability was 101%.

Turning to `COc1ccc(C2CC(c3cccs3)=Nc3ccccc3S2)cc1OC` (centres undefined), the viability is 20.8% (active). For the compound `COc1ccc2nc(SCC(=O)Nc3c(C)cc(C)cc3C)[nH]c2c1`, the viability was 71.7%. As for `O=C(Cn1cnc2c(nnn2Cc2ccc(F)cc2)c1=O)NCc1ccc2c(c1)OCO2`, the figure is 95.8%; as for `CCOC(=O)N1CCN(CC(=O)Nc2cc(C)nn2-c2nc3ccccc3s2)CC1`, 4.45% (active). With `Cc1ccc(SC(=O)COc2ccc(C)c(C)c2)cc1`, the viability is 16.4% (active).

In the case of `CCCCNC(=O)CSc1nc2n[nH]c(C)c2c(=N)n1-c1cccc(Cl)c1C`, the viability was 15.5% (active). As for `Cc1[nH]n(-c2cccc(Cl)c2)c(=O)c1-c1ccc(Cl)cc1`, the figure is 109%; as for `CCc1c(C)nc2cc(-c3cccs3)[nH]n2c1=O`, 91.8%; as for `Cc1cccc(N(C(=O)c2ccc(CN3CCOCC3)o2)C(C(=O)NC2CCCCC2)c2ccc(F)cc2)c1` (centres undefined), 103%. For `COC(=O)C(NC(C)=O)(Nc1nc2c(s1)CCCC2)C(F)(F)F` (centres undefined), the viability was 91.5%. For `O=C(c1cccc(N2CCCC2=O)c1)N1CCOCC1`, the viability is 110%. Turning to `CCN(CC)C(=O)CSc1nc2ccccc2o1`, the viability is 91.7%. Turning to `CC(C)CCNC(=O)CC1C(=O)N(Cc2ccccc2)C(C)c2nc3ccccc3n21` (centres undefined), the viability was 102%.

Take `COc1ccc(C2=NOC(C(=O)NCc3ccco3)C2)cc1OC` (centres undefined): the viability was 28.7% (active). For `CC(C)=C1SC(N2CCN(c3cccc(C)c3)CC2)=NC1=O`, the viability was 96.9%. As to `CN(C)S(=O)(=O)c1ccc(N2CCCC2)c(C(=O)NCc2ccccc2)c1`, the viability is 83.6%. As for `CC(C)C(=O)Nc1c(C(=O)c2ccc(F)cc2)oc2ccccc12`, the viability was 83.5%. With `Cc1ccccc1-c1nnc(SCC(=O)NCc2ccc3c(c2)OCO3)n1C`, the viability is 91.1%. With `COC(=O)/C(NC(C)=O)=C(\C)c1ccc(Cl)cc1`, the viability was 102%. For `Cc1cc(C)c2nc(N3CCCC3)c(C#N)cc2c1` the value was 91.6%; for `CCOC(=O)C1=C(CNC2CCCCC2)NC(=O)NC1c1cc(C)ccc1C` (centres undefined), 80.5%; for `CCN(c1ccccc1)S(=O)(=O)c1ccc(NC(=O)C(C)(C)C)cc1`, 34.8% (active). Turning to `Cc1cccc(-n2c(O)c(C=Nc3ccccc3N)c(=O)[nH]c2=O)c1`, the viability is 10% (active). As for `Cc1nnc(SCC(=O)N2CCc3ccccc3C2)s1`, the figure is 85.3%; as for `CCCc1noc2c1/C(=N\O)CCC2`, 111%; as for `Cc1cc(-n2nc(C)cc2C)n2nc(C)c(-c3ccccc3)c2n1`, 68.4%.

In the case of `Cc1cc(C)n(-c2cc(Oc3ccccc3)ncn2)n1`, the viability is 100%. As for `COc1c(C)cccc1C(=O)Nc1cc(Cl)ccc1N1CCOCC1`, the figure is 82.7%. As for `O=C(N/N=C\c1cccc(Br)c1)c1ccccc1-n1cccc1`, the figure is 93.7%. As for `COc1ccc(C(=O)Nc2ccc(CN3CCOCC3)cc2)cc1`, the viability was 98.4%. As to `Cc1ccc(SCC(=O)Nc2ncc(C)s2)cc1`, the viability was 94.5%. As for `COC(=O)CNS(=O)(=O)c1ccc(OC)cc1`, the viability was 91.5%. On to `COc1ccc(CN(CC(=O)NC2CCCC2)C(=O)CCC(=O)Nc2cc(C)on2)cc1`, for which the viability is 96.3%.
